# Laboratory results: PubChem BioAssay (NCATS)
# Records with an inconclusive call do not appear. A number with no mark means an inactive call. Active and inactive are the calls of the source. Calls come from the whole dose curve; as a rule, active = well fitted inhibition curve with a large enough effect; inconclusive = small, poorly fitted or top-dose-only effect; inactive = no such curve, though single readings can be large or run the other way.
# Assay: NS1 protein of Zika virus - qHTS assay to identify small molecule inhibitors in human HEK 293 cells (AID 1347053); note: nearly all actives have a fitted effect of over 55% in size;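 for activity change, negative = inhibition: plate controls were infected untreated cells for no effect and uninfected cells for full effect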
# Details: HEK293 ZIKV MR766 infection, NS1 TR-FRET, 24 h; series mostly up to 46.1 µM; activity change, negative = inhibition: at the top concentration
# Text: National Center for Advancing Translational Sciences [NCATS]
# Johns Hopkins University School of Medicine
# The non-structural 1 (NS1) protein of zika virus is known to associate with the viral replication complex. This cell-based TR-FRET ZIKV NS-1 assay measures the increased NS-1 protein in human HEK 293 cells after a 24-hour Zika virus infection by a TR-FRET assay readout. A decrease in the Time-resolved fluorescence energy transfer (TR-FRET) signal in this assay by small molecule treatment indicates an inhibitory effect of the small molecule on the expression of Zika virus NS1 correlating with Zika virus replication.
# HEK 293 cells were cultured in EMEM (ATCC, Cat. # 30-2003) medium with 10% fetal bovine serum (GE healthcare Life Sciences, Cat. # SH30071.03), and 1% Pen/Strep (Gibco, Cat. # 15140-122). Cells were seeded in the assay plate and incubated at 37 C with 5% CO2 for 20 hours. Compounds were added to cells and incubated for one hour before addition of ZIKV MR766 strain solution to cells (MOI = 0.5). After an incubation at 37 C for 24 hours, the reagent mixture of TR-FRET ZIKV NS1 assay using two anti-ZIKV NS1 antibodies was added to assay plates. The TR-FRET signals in assay plates were measured using an Envision plate reader (PerkinElmer). Data were normalized by using the cell-containing wells without ZIKV as a negative control (0% NS-1) and wells containing ZIKV infected cells as a positive control (100% NS-1 level).
# Potency is the fitted concentration of half-maximal effect.
Structure (SMILES),"activity change, negative = inhibition",Potency
c1cc2c(cc1[C@H]1OC[C@H]3[C@H]1CO[C@H]3c1ccc3c(c1)OCO3)OCO2,1.79%,
CCCN1CCC[C@H](c2cccc(O)c2)C1,-3.38%,
O=C(O)COc1ccccc1,-4.18%,
CC(=O)NCCc1c[nH]c2ccccc12,-1.32%,
ClC1=C(Cl)[C@]2(Cl)[C@@H]3[C@@H]4C[C@@H]([C@H]5O[C@@H]45)[C@@H]3[C@@]1(Cl)C2(Cl)Cl,31.1% [at 92.8 µM],
CC(=O)Nc1ccc(OC[C@](C)(O)C(=O)Nc2ccc([N+](=O)[O-])c(C(F)(F)F)c2)cc1,-1.26%,
CC1(C)CC/C(=C/c2ccc(Cl)cc2)C1(O)Cn1cncn1 (stereo not given),-16.3% [at 92.8 µM],
CCCCCC[C@H]1C(=O)O[C@H](C)[C@H](NC(=O)c2cccc(NC=O)c2O)C(=O)O[C@@H](C)[C@@H]1OC(=O)CC(C)C,,2.96 µM (active)
CCN1CCN(C(=O)Cc2ccc(Nc3ncc(F)c(Nc4ccc(C(=O)Nc5ccccc5Cl)cc4)n3)cc2)CC1,,11.8 µM (active)
Clc1cnc(Oc2ccc(Oc3ncc(Cl)cc3Cl)cc2)c(Cl)c1,-0.377%,
c1ccc2c(CN3CCNCC3)cccc2c1,-2.33%,
CC=C(C)C(=O)N[C@@H](c1ccccc1)[C@@H](O)C(=O)O[C@H]1C[C@@]2(O)[C@@H](OC(=O)c3ccccc3)[C@@H]3[C@]4(OC(C)=O)CO[C@@H]4C[C@H](O)[C@@]3(C)C(=O)[C@H](OC(C)=O)C(=C1C)C2(C)C,,0.0033 µM (active)
COc1ccc(CC2NCCc3cc(OC)c(OC)cc32)cc1OC (stereo not given),-6.75%,
O=C1CCC[C@@H]2[C@H]3CCCN4CCC[C@@H](CN12)[C@@H]34,-6.81%,
CC(=Cc1csc(C)n1)[C@@H]1C[C@H]2O[C@@H]2CCC[C@H](C)[C@@H](O)[C@@H](C)C(=O)C(C)(C)[C@@H](O)CC(=O)O1,-68.9%,
NC(CP(=O)(O)O)C(=O)O (stereo not given),6.04%,
CCCCC(CC)COC(=O)c1ccccc1C(=O)OCC(CC)CCCC (stereo not given),-3.31% [at 92.8 µM],
CCc1c(C(=O)C(N)=O)c2c(OCC(=O)O)cccc2n1Cc1ccccc1,-2.67%,
O=[N+]([O-])/N=C1\NCCN1Cc1ccc(Cl)nc1,-23.1%,
O=c1cccc2n1CC1CNC[C@H]2C1,3.29%,

Structure (SMILES),"activity change, negative = inhibition",Potency
CCNC(=O)CC1N=C(c2ccc(Cl)cc2)c2cc(OC)ccc2-n2c(C)nnc21 (stereo not given),3.38%,
C[C@]12CC[C@H]3[C@@H](CCC4=CC(=O)CC[C@@]43C)[C@H]1CC[C@H]2OC(=O)CCC1CCCC1,-3.21%,
O=[N+]([O-])c1cc([N+](=O)[O-])c2ccccc2c1,-1.12% [at 92.8 µM],
O=C(Nc1ccncc1)C(=O)c1cn(Cc2ccc(Cl)cc2)c2ccccc12,,0.0093 µM (active)
CC(C)(O)C=CC(=O)[C@](C)(O)[C@H]1[C@H](O)C[C@]2(C)[C@@H]3CC=C4[C@@H](C=C(O)C(=O)C4(C)C)[C@]3(C)C(=O)C[C@@]12C,,3.32 µM (active)
CC(=O)OCC1=C(C(=O)O)N2C(=O)[C@@H](N)[C@@H]2SC1,3.09%,
NCc1cc(=O)[nH]o1,10.3%,
CC(=O)[C@H]1CCC2C3CC[C@H]4C[C@H](O)CC[C@]4(C)C3CC[C@@]21C (stereo not given in full),0.861%,
Cc1nccc2c1[nH]c1ccccc12,-13.8%,
CC(C)[C@H]1C(=O)N[C@H](CO)Cc2c[nH]c3cccc(c23)N1C,-3.37%,
CCCCCCCCCC(CC)c1ccc(S(=O)(=O)O)cc1 (stereo not given),20.4% [at 92.8 µM],
C[C@@H](N)Cc1cnc[nH]1,3.48%,
C[N+]1(C)C2CCC1CC(OC(=O)C(CO)c1ccccc1)C2 (stereo not given),,inactive
COc1cccc2c1[C@]13CCN(CC4CC4)[C@H](C2)[C@]1(OC)CCC(=O)C3,7.37%,
C[N+](C)(C)CC(=O)O,,inactive
CC=C(C)C(=O)O[C@H]1C(C)=C2[C@@H]3OC(=O)[C@@](C)(O)[C@@]3(O)[C@@H](OC(=O)CCC)C[C@](C)(OC(C)=O)[C@@H]2[C@@H]1OC(=O)CCCCCCC,,0.332 µM (active)
COc1nn(CSP(=S)(OC)OC)c(=O)s1,6.51% [at 92.8 µM],
CN1C2CCC1CC(OC(=O)c1cc(Cl)cc(Cl)c1)C2 (stereo not given),12.1%,
CCOP(=O)(OCC)C(C)NC(=O)N(CCCl)N=O (stereo not given),2.74%,
CCO/N=C(\CC)C1=C(O)CC(c2c(C)cc(C)cc2C)CC1=O (stereo not given),-13.2% [at 92.8 µM],
